The target of assay [1] is T1, Aspartate--tRNA(Asp/Asn) ligase (Mycobacterium tuberculosis (strain ATCC 25618 / H37Rv)) (UniProt P9WFW3). Also: in the data most compounds retested in dose-response had high values.
T1 sequence (whole entry): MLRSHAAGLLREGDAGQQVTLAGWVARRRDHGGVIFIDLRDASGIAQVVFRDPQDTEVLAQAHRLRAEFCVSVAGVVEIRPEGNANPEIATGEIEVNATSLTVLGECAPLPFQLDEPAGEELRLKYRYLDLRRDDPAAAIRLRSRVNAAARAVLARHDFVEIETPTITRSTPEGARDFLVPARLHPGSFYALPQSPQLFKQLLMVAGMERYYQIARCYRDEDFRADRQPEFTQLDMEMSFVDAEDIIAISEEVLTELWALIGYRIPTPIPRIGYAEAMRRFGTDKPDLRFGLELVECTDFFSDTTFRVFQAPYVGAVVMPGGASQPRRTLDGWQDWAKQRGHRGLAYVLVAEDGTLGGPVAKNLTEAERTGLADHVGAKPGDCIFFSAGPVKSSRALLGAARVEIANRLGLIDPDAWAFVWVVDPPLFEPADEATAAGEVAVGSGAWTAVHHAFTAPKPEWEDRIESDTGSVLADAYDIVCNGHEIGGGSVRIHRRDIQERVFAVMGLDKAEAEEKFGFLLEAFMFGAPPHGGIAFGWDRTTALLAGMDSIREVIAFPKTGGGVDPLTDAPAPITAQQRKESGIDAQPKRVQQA
The assay is described as follows: Assay for Asp RNA synthetase-1 from Mycobacterium tuberculosis. To be noted: 30 µM. Details: scale not given: direction of the effect not stated beside the values. It counts as functional.

Assay [2] has as its target Shiga toxin 2 (Escherichia coli O157:H7) (UniProt P09385+P09386). The assay is described as follows: E. coli 0.157:H7 Shiga Toxin SOP - stx2 screening assay. It counts as functional. More on the design: scale not given: direction of the effect not stated beside the values. The conditions noted are these: 30 µM.

For the compound `CC(=O)N1CCCC(c2cnc(-c3c(C)nn(C)c3C)cn2)C1` (configuration not stated), the Percent Effect in assay [1] was -3.49%; in assay [2], -14.1%.
Consider `COc1ccc2c(c1)CCN(CCC(=O)NC1CCCCC1)CC2`, for which the Percent Effect in assay [1] is -0.993%; in assay [2] it was -9.64%.
For the compound `c1ncn(CC2CCCCN2Cc2noc(C3CC3)n2)n1` (configuration not stated), the Percent Effect in assay [1] worked out at 3.28%; in assay [2] it was 26%.
With `Cc1cnn(CC2CCCN2CC(=O)Nc2cc(C(C)(C)C)no2)c1` (configuration not stated), the Percent Effect in assay [1] was 0.278%; in assay [2] it was -37.5%.
`CSCCCN1CCCC1c1noc(C)n1` (configuration not stated): the Percent Effect stood at 1.68% in assay [1] and 11.3% in assay [2].
The like results for `O=C(c1cccnc1O)N(Cc1ccsc1)CC1CCCO1` (configuration not stated) were, in that order, -1.37% and -27.4%.
The like results for `COc1ccc(-c2nc(CN3CCc4c(ncn4C)C3)cs2)cc1` were, in that order, -3.7% and -71.2%.
The like results for `CCn1nc(C(=O)N2CCCC(n3cncn3)C2)ccc1=O` (configuration not stated) were, in that order, -5.19% and 18.8%.
`O=C(Nc1cnccn1)[C@H]1COC[C@H]2CN(C3CCCC3)C[C@H]21`: the results for the Percent Effect in assay [1] and in assay [2] were -3.53% and 8.55%, respectively.
The like results for `c1cnc(NCc2noc3c2CN(CCN2CCCC2)CC3)nc1` were, in that order, 1.46% and -35.5%.
For `Cc1ccc(C(=O)N2CCN(CCC(C)(C)C)CC2)c(=O)[nH]1`, the Percent Effect in assay [1] is -4.54%; in assay [2], 1.57%.
Consider `COc1cc(C(=O)Nc2nc(C)no2)ccc1C`, for which the Percent Effect in assay [1] is -0.143%; in assay [2] it was -2.1%.
Turning to `CCS(=O)(=O)N1CC[C@H](OC)[C@@H]1Cc1ccncc1`, the Percent Effect is -2.52% in assay [1] and -2.84% in assay [2].
The like results for `Cc1ccccc1CSCCn1nc2ccccn2c1=O` were, in that order, -1.33% and 26.4%.
`O=C(Nc1ccccn1)N(CCO)Cc1ccsc1`: the figures for the Percent Effect in assay [1] and in assay [2] were -3.79% and 31.7%, respectively.
The like results for `CN(C)C(=O)N1CCOCC2(CCN(c3ccccn3)C2)C1` (configuration not stated) were, in that order, 1.11% and -15.4%.
Consider `CCc1ncc(CNC2CC(=O)N(CCc3cccc(Cl)c3)C2)cn1` (configuration not stated), for which the figures for the Percent Effect in assay [1] and in assay [2] were -0.729% and -24.9%, respectively.
The like results for `Cc1nc(C)c(C(=O)NCCNC(=O)Cc2cccc(F)c2)s1` were, in that order, 4.17% and 6.14%.
Turning to `CN(Cc1ccsc1)C(=O)c1cccc(F)c1`, the Percent Effect in assay [1] was -5.62%; in assay [2], -0.747%.
In the case of `COCCNc1nc(C2CCCC2)nc2c1CCNCC2`, the Percent Effect was 2.87% in assay [1] and -36.8% in assay [2].
The like results for `Cn1cc(C2COC3(CCN(C(=O)c4ccc(F)cc4)CC3)C2)cn1` (configuration not stated) were, in that order, 0.474% and 4.34%.

Source of the values: ChEMBL document CHEMBL3988442, “University of Dundee, Small-Polar-MMV Screening Library” (2021).
